The record followed here is PubChem BioAssay (Tox21).

The structures appear in SMILES notation. Unmarked numbers belong to inactive results. Results filed as inconclusive are left out. Calls of active or inactive are those of the source. Unless noted, the call rests on the fitted dose curve; in most records, active means well fitted curve in the direction sought with a large enough effect in the repeat runs; inconclusive means weak or mixed curves; inactive means no such curve, though single readings can be large; an effect the other way counts as inactive or inconclusive.

The target in experiment [1] is Thyrotropin receptor (Homo sapiens) (UniProt P16473). Briefly: qHTS assay to identify small molecule agonists of the thyroid stimulating hormone receptor (TSHR) signaling pathway (AID 1224843; calls by dose curve; further: nearly all actives have a fitted effect of over 45% in size). The method, boiled down:
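Agonist-mode screen: TSHR HEK293 cells received test chemicals for half an hour at room temperature, then HTRF cAMP detection reagents for one hour prior to fluorescence measurement. Each chemical ran as a 15-concentration series, triplicated.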

Experiment [2] can be described thus: qHTS assay to identify small molecule agonists of the hypoxia (HIF-1) signaling pathway - cell viability counter screen (AID 1224844; calls by dose curve; further: nearly all actives have a fitted effect of over 50% in size). The method, boiled down:
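HRE-bla ME-180; 0.5% dFBS; cpd 17 h, 37C, 5% CO2; CellTiter-Glo lum., 30 min RT, post-FRET read, same wells.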

Experiment [3] in a line: qHTS assay to identify small molecule agonists of H2AX (AID 1224845; active means well fitted activation curve with a large enough effect in the signal ratio in the repeat runs, not every such curve was filed as active; the % refers to the signal ratio). The method in brief: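 Wild-type CHO-K1 cells, plated overnight, exposed 3hr at 37C to 15 concentrations (0.76% DMSO final). Lysed, then HTRF anti-pH2AX (S139) cryptate and anti-H2AX-d2 antibodies, 24 hr room temperature; 665/620 nm emission read.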
Experiment [4] can be described thus: qHTS assay to identify small molecule agonists of the hypoxia (HIF-1) signaling pathway (AID 1224846; active means well fitted activation curve with a large enough effect in the signal ratio in the repeat runs, not every such curve was filed as active; the % refers to the signal ratio). The method, boiled down:
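Reporter induction in HRE-bla ME-180 cells is taken as agonism: cells sit 5 hrs after plating, receive compounds or DMSO only, incubate 17 hrs at 37C under 5% CO2, and are loaded with CCF4-AM for beta-lactamase FRET measurement.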

Experiment [5] is described as follows: qHTS assay to identify small molecule agonists of H2AX - cell viability counter screen (AID 1224847; calls by dose curve; further: top concentration of the series differs between compounds; nearly all actives have a fitted effect of over 30% in size). The method, boiled down:
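Compounds tested at 15 concentrations were incubated 3 hr at 37C with wild-type CHO-K1 cells; cellular ATP-based luminescence (CellTiter-Glo) indicated viability.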

Experiment [6] is described as follows: qHTS assay to identify small molecule antagonists of the estrogen related receptor (ERR) signaling pathway from Tox21 library (AID 1224848). Further: nearly all actives have a fitted effect of over 50% in size. The method, boiled down:
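Quantitative high-throughput format: ERR reporter cells (2,000/well) pre-incubated 6 h, treated 18 h at 37 C with compounds in DMSO alongside positive and negative controls, then read by ONE-Glo luminescence.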

A short description of experiment [7]: qHTS assay to identify small molecule agonists of the estrogen related receptor (ERR) signaling pathway from Tox21 library (AID 1224849; calls by dose curve; further: nearly all actives have a fitted effect of over 15% in size). The settings on record: ERR reporter cell line, ONE-Glo luciferase, 18 h; at 92.4 µM (top of the series) unless noted. The method in brief: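 Tox21 compounds tested for ERR agonism in an NTP reporter cell line: 18 h treatment at 37 C, then ONE-Glo luminescence.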

The nature of experiment [8]: qHTS RealTime-Glo MT Cell Viability Assay in HepG2 cells - 24 hour (AID 1224867). Further: nearly all actives have a fitted effect of over 50% in size. The method in brief: (§1)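 Viability was tracked continuously by NanoLuc luminescence from prosubstrate reduced by living HepG2 cells, at successive time points over 40 h of compound exposure. Cells with reagent were preincubated 5 h at 37 °C before compound addition.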
A short description of experiment [9]: qHTS RealTime-Glo MT Cell Viability Assay in HEK293 cells - 32 hour (AID 1224868). Further: nearly all actives have a fitted effect of over 50% in size. Further: potency means the concentration at half of the fitted maximal effect. On activity change, negative = cytotoxic: top concentration of the series differs between compounds. The method in brief: (§2)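 Viability tracked continuously by luminescence as live cells reduce a prosubstrate for NanoLuc; HEK293 cells preincubated 5 h, compound-treated at 37 C, and read at 0, 8, 16, 24, 32 and 40 h.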
A short description of experiment [10]: A CellTox Green Cytotoxicity Assay to monitor cytotoxicity in HEK293 cells - 0 hour (AID 1224869). Further: nearly all actives have a fitted effect of over 50% in size. The method, boiled down:
(§3)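 Tox21 screen in HEK293: membrane-impermeant cyanine dye fluoresces on binding dead-cell DNA; compound pinned 5 h post-seeding, plates held at 37 C, signal read repeatedly through 40 h.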

A short description of experiment [11]: qHTS RealTime-Glo MT Cell Viability Assay in HepG2 cells - 40 hour (AID 1224870). Further: nearly all actives have a fitted effect of over 50% in size. The method, boiled down: (§4)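 HepG2 cells (600/well) mixed with RealTime-Glo MT reagent, settled 5 h at 37 C/5% CO2 before compound addition. Nonlytic NanoLuc luminescence from viable-cell prosubstrate reduction read repeatedly during 40 h treatment at 37 C.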
A short description of experiment [12]: A CellTox Green Cytotoxicity Assay to monitor cytotoxicity in HEK293 cells - 40 hour (AID 1224871). Further: nearly all actives have a fitted effect of over 45% in size. The method in brief:
as §3

Experiment [13] in a line: qHTS RealTime-Glo MT Cell Viability Assay in HEK293 cells - 16 hour (AID 1224872). Further: nearly all actives have a fitted effect of over 50% in size. Further: potency means the concentration at half of the fitted maximal effect. On activity change, negative = cytotoxicity: top concentration of the series differs between compounds. The method, boiled down: as §2
Experiment [14] can be described thus: qHTS RealTime-Glo MT Cell Viability Assay in HepG2 cells - 8 hour (AID 1224873). Further: nearly all actives have a fitted effect of over 55% in size. The method, boiled down: as §4
A short description of experiment [15]: qHTS RealTime-Glo MT Cell Viability Assay in HEK293 cells - 40 hour (AID 1224874). Further: nearly all actives have a fitted effect of over 50% in size. Further: potency means the concentration at half of the fitted maximal effect. The settings on record: RealTime-Glo luminescence; max response: stronger effect = lower value. The method, boiled down:
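HEK293 + NanoLuc + prosubstrate, 600 cells/well; 5 h, 37 C/5% CO2; compound 23 nL in DMSO by pintool; 37 C; luminescence read at 0, 8, 16, 24, 32 and 40 h time points.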

Experiment [16] is described as follows: A CellTox Green Cytotoxicity Assay to monitor cytotoxicity in HEK293 cells - 24 hour (AID 1224875). Further: nearly all actives have a fitted effect of over 45% in size. The method, boiled down:
as §3

Experiment [17] in a line: A CellTox Green Cytotoxicity Assay to monitor cytotoxicity in HepG2 cells - 16 hour (AID 1224876). Further: nearly all actives have a fitted effect of over 45% in size. The method, boiled down: (§5)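 Measurements at 0, 8, 16, 24, 32 and 40 h of treatment captured CellTox Green fluorescence in HepG2 cells that had been co-plated with reagent and preincubated 5 h at 37 C/5% CO2.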
Experiment [18] in a line: qHTS RealTime-Glo MT Cell Viability Assay in HepG2 cells - 32 hour (AID 1224877). Further: nearly all actives have a fitted effect of over 55% in size. The method, boiled down:
as §1

Experiment [19] in a line: A CellTox Green Cytotoxicity Assay to monitor cytotoxicity in HepG2 cells - 40 hour (AID 1224879). Further: nearly all actives have a fitted effect of over 40% in size. The method, boiled down:
as §5

Experiment [20] can be described thus: A CellTox Green Cytotoxicity Assay to monitor cytotoxicity in HepG2 cells - 24 hour (AID 1224878). Further: nearly all actives have a fitted effect of over 45% in size. The method in brief:
as §5
On the % scale 0 is the no-effect control and ±100 the full control effect.

Thyrotropin receptor (Homo sapiens), sequence (P16473 whole entry, looked up): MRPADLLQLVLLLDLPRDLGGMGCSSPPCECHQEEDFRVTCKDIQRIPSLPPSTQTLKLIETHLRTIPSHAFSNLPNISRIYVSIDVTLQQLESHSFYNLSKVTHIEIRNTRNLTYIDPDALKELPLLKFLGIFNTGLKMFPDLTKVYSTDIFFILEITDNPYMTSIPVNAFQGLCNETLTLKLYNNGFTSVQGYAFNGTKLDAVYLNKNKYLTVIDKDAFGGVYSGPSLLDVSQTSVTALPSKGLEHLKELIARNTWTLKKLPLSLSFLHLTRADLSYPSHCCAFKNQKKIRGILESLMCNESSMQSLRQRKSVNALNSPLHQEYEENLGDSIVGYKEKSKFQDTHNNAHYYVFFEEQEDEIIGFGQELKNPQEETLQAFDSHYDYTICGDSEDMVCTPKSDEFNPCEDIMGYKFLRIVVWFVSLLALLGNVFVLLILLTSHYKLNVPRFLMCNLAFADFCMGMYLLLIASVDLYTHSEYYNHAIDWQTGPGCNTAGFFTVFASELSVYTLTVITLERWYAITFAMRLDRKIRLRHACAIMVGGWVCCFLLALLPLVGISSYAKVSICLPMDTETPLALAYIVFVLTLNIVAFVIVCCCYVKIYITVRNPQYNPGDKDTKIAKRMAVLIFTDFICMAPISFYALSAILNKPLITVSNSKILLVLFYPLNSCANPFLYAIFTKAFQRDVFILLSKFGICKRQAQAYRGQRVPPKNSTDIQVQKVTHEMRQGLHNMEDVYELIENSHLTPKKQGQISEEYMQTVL

Regarding `CCCCCCCCCC/C=C/C#N`, the Potency entry in [1], in experiment [2], in experiment [3], in experiment [5], in [6] and in [8] was “inactive” each time. Also, the Potency result in experiment [9], in [10], in [11], in experiment [12], in [13] and in [16] was “inactive” in each case. For the same molecule, the Potency result in experiment [17], in experiment [18] and in experiment [19] was “inactive” throughout. The result in [4] and in [14] was inactive. Moreover, the activity change, positive = activation in [7] was -1.03%. The max response in experiment [15] is 4.49%.

As to `CCc1cc2cc(OC)c(OC)cc2c(Cc2ccccc2)n1`, the Potency entry in [1], in experiment [2], in experiment [3], in experiment [5], in [6] and in experiment [8] was “inactive” in each case. For the same molecule, the Potency result in experiment [10], in experiment [11], in experiment [12], in experiment [16] and in [18] was “inactive” in each case. Also, the molecule was called inactive in experiment [4] and in [14]. In experiment [7], the activity change, positive = activation is -12.2% [at 42.5 µM]. In addition, the Potency in experiment [9], in experiment [13] and in experiment [15] was 16.9 µM (active) in each case.

Regarding `O=C(O)c1ccccc1Nc1cc(Cl)ccc1C(=O)O`, the activation in experiment [1] was -5.91% [at 19 µM]; in experiment [4] it was -1.19% [at 15.8 µM]. Further, the activity change, negative = cytotoxicity was 5.17% [at 15.8 µM] in [2], 9.56% [at 31.6 µM] in experiment [5], -0.715% [at 15.8 µM] in [8] and 1.77% [at 15.8 µM] in experiment [13]. Moreover, the activation (H2AX phosphorylation) in [3] is 5.25% [at 31.6 µM]. For the same molecule, in experiment [6], the activity, negative = inhibition is -10.4% [at 19 µM]. Besides, the activity change, positive = activation in [7] is -5.59% [at 19 µM]. The figures for the activity change, negative = cytotoxic in experiment [9], in [11] and in [18] were 3.41% [at 15.8 µM], -5.11% [at 15.8 µM] and -8.29% [at 15.8 µM], respectively. Also, the cytotoxicity is 1.27% [at 15.8 µM] in [10] and 9.31% [at 15.8 µM] in experiment [20]. For the same molecule, the cytotoxicity increase in [12] was -12.4% [at 15.8 µM]; in experiment [17] it was 1.42% [at 15.8 µM]; in experiment [19], 28.2% [at 15.8 µM]. Besides, the viability change, negative = cytotoxic in experiment [14] was 0.891% [at 15.8 µM]. For the same molecule, the max response in experiment [15] is 2.59%. In experiment [16], the activity change is -4.95% [at 15.8 µM, stronger effect = higher value].

Take `C=O`: the Potency result in experiment [1], in experiment [2], in experiment [3], in experiment [5], in [6] and in experiment [8] was “inactive” throughout. Moreover, the Potency result in [9], in experiment [10], in [11], in [12], in experiment [13] and in [16] was “inactive” in each case. For the same molecule, the Potency result in experiment [17], in experiment [18], in experiment [20] and in experiment [19] was “inactive” each time. Besides, the molecule was classed as inactive in experiment [4] and in experiment [14]. Besides, the activity change, positive = activation in [7] is 0.267%. In addition, the max response in [15] is -2.52%.

With `O=C(O)[C@@H](O)[C@H](O)[C@H](O)[C@@H](O)C(=O)O`, the Potency result in experiment [1], in experiment [2], in experiment [3], in [5], in experiment [6] and in [8] was “inactive” in each case. In addition, the Potency result in [9], in experiment [10], in experiment [11], in experiment [12], in experiment [13] and in experiment [16] was “inactive” in each case. Further, the Potency entry in experiment [17], in experiment [18], in [20] and in experiment [19] was “inactive” in each case. In addition, the result in experiment [4] and in [14] was inactive. The activity change, positive = activation in experiment [7] was 4.4% [at 42.5 µM]. The max response in experiment [15] was 0.215%.

On to `FC(F)(F)C(F)(F)C(F)(F)C(F)(F)C(F)(F)C(F)(F)C(F)(F)C(F)(F)Br`, for which the Potency entry in experiment [1], in experiment [2], in experiment [3], in [5], in experiment [6] and in [8] was “inactive” throughout. The Potency entry in experiment [9], in experiment [10], in experiment [11], in experiment [12], in experiment [13] and in experiment [16] was “inactive” each time. Also, the Potency result in experiment [17], in experiment [18], in [20] and in experiment [19] was “inactive” throughout. Moreover, the call in [4] and in [14] was inactive. For the same molecule, the activity change, positive = activation in [7] is 6.1% [at 42.5 µM]. Moreover, in [15], the max response was -0.235%.
